The nature of assay [1]: Drug repurposing screens with cells derived from glioblastoma tumor samples (AID 1345199). Note: nearly all actives have a fitted effect of over 40% in size. As to conditions: GBM patient neurospheres viability, ATP luminescence, 48 h. The method, boiled down:
(§1)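 Four patient lines of CD133+ GBM neurospheres were screened at several concentrations; hits were retested in those lines plus three slower-growing GBM lines, using 48-hour treatment and ATP-based viability.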

A further assay deals with astro (control astrocytes). Described as above. As to conditions: viability, ATP luminescence, 48 h; series mostly up to 45.9 µM. A digest of the protocol: as §1
[2] abbreviates: at 45.9 µM (top of the series), tumour line B.
Setting [3] is: at 45.9 µM (top of the series), tumour line D.
Setting [4] is: at 46 µM (top of the series), tumour line A.
Setting [5] is: at 46.1 µM (top of the series), tumour line C.
The mark [6] stands for this setting: at 20 µM (top of the series), tumour line C.
Setting [7] is: at 21.2 µM (top of the series), tumour line B.
The mark [8] stands for this setting: at 21.2 µM (top of the series), tumour line D.
The mark [9] stands for this setting: at 21.3 µM (top of the series), tumour line A.

Where “and” joins values, the source holds several entries; their conditions need not be identical. Identical values can stand only once. Records with an inconclusive call do not appear. Values without a mark were called inactive. Calls of active or inactive are those of the source. Calls come from the whole dose curve; as a rule, active = well fitted inhibition curve with a large enough effect; inconclusive = small, poorly fitted or top-dose-only effect; inactive = flat fitted curve, though single readings scatter.
% is set by controls: 0 for no effect and ±100 for the full control effect; potency is the fitted concentration of half-maximal effect.

For `COc1cc2c(cc1OC)[C@@H](Cc1cc(OC)c(OC)c(OC)c1)[N+](C)(CCCOC(=O)CC/C=C/CCC(=O)OCCC[N+]1(C)CCc3cc(OC)c(OC)cc3[C@H]1Cc1cc(OC)c(OC)c(OC)c1)CC2` (stereo partly drawn), the activity, negative = cell killing was -17.7% and -2.67% in assay [1] (setting [2]); -12.5% and -11.6% in assay [1] (setting [3]); -22.5% in assay [1] (setting [4]); -14.7% and -8.1% in assay [1] (setting [5]).

On to `CN[C@@H]1[C@H](O[C@H]2[C@H](O[C@H]3[C@H](O)[C@@H](O)[C@H](N=C(N)N)[C@@H](O)[C@@H]3N=C(N)N)O[C@@H](C)[C@]2(O)CO)O[C@@H](CO)[C@H](O)[C@H]1O`, for which the activity, negative = cell killing in assay [1] (setting [2]) was -12.7%; in assay [1] (setting [3]), -12.4%; in assay [1] (setting [4]) it was -5.62%; in assay [1] (setting [5]), -12.6%.

For `CC/C=C\C/C=C\C/C=C\C/C=C\C/C=C\CCCC(=O)O`, the figures for the activity, negative = cell killing in assay [1] (setting [2]), in assay [1] (setting [3]) and in assay [1] (setting [5]) were -9.54%, -0.692% and -8.93%, respectively.

On to `CC(=O)Nc1ccc(OC(=O)c2ccccc2O)cc1`, for which the activity, negative = cell killing was -6.12% in assay [1] (setting [2]), -8.68% in assay [1] (setting [3]), -14.5% in assay [1] (setting [4]) and -22.3% in assay [1] (setting [5]).

With `CC(=O)Oc1cc(C(F)(F)F)ccc1C(=O)O`, the activity, negative = cell killing is -16.9% in assay [1] (setting [6]), -19.3% in assay [1] (setting [7]), -15.7% in assay [1] (setting [8]) and -29% in assay [1] (setting [9]).

Consider `CC(=O)Oc1cccc(C(=O)O)c1OC(C)=O`, for which the activity, negative = cell killing in assay [1] (setting [2]) was -9%; in assay [1] (setting [3]), -8.06%; in assay [1] (setting [4]), -12.3%; in assay [1] (setting [5]), -14.6%.

In the case of `CCCCC(=O)O[C@H]1CC[C@H]2[C@@H]3CCc4cc(O)ccc4[C@H]3CC[C@]12C`, the activity, negative = cell killing in assay [1] (setting [2]) was -20.6%; in assay [1] (setting [5]), 8.7%. The Potency was 28.2 µM (active) in assay [1] (tumour line A) and 11.2 µM (active) in assay [1] (tumour line D).

For `C[C@@H]1NC(=O)[C@@H](N)CNC(=O)[C@H](C2CCNC(N)=N2)NC(=O)/C(=C/NC(N)=O)NC(=O)[C@H](CNC(=O)C[C@@H](N)CCCN)NC1=O` (stereo partly drawn), the activity, negative = cell killing is 24.6% in assay [1] (setting [6]); -11.2% in assay [1] (setting [7]); -13.8% in assay [1] (setting [8]); -12.9% in assay [1] (setting [2]); -1.47% in assay [1] (setting [3]); -18.8% in assay [1] (setting [5]). For the same molecule, the Potency entry with astro is “inactive”.

`O=C(NNCNNC(=O)c1ccncc1)c1ccncc1`: the activity, negative = cell killing in assay [1] (setting [2]) is -12%; in assay [1] (setting [3]), -9.77%; in assay [1] (setting [4]), -25.1%; in assay [1] (setting [5]), -23%.

Consider `CC1=C(/C=C/C(C)=C/C=C/C(C)=C/C(=O)Oc2c(C)c(C)c3c(c2C)CC[C@@](C)(CCC[C@H](C)CCC[C@H](C)CCCC(C)C)O3)C(C)(C)CCC1`, for which the activity, negative = cell killing in assay [1] (setting [2]) is -7.62%; in assay [1] (setting [3]), -2.61%. In addition, the Potency in assay [1] (tumour line A) is 25.1 µM (active).

For `CCCCCc1ccc(C)cc1O`, the activity, negative = cell killing in assay [1] (setting [2]) is -7.13%; in assay [1] (setting [3]), 3.04%; in assay [1] (setting [4]) it was -24.1%; in assay [1] (setting [5]) it was -11.1%.

As for `c1ccc2cc(C3=NCCN3)ccc2c1`, the activity, negative = cell killing was -16.9% in assay [1] (setting [2]), -20.8% in assay [1] (setting [3]) and -24% in assay [1] (setting [5]). The Potency in assay [1] (tumour line A) was 11.2 µM (active).

With `O=C(NCCNCC(O)COc1ccc(O)cc1)N1CCOCC1` (stereo not drawn), the activity, negative = cell killing in assay [1] (setting [2]) was -5.84%; in assay [1] (setting [3]), -3.52%; in assay [1] (setting [4]), -55.7%; in assay [1] (setting [5]) it was -0.52%.

For the molecule `C[C@@H]1O[C@@H](OC[C@H]2O[C@@H](Oc3c(-c4ccc(OCCO)c(OCCO)c4)oc4cc(OCCO)cc(O)c4c3=O)[C@H](O)[C@@H](O)[C@@H]2O)[C@H](O)[C@H](O)[C@H]1O`, the activity, negative = cell killing in assay [1] (setting [2]) is -5.23%; in assay [1] (setting [3]) it was -14.3%; in assay [1] (setting [4]), -13.8%; in assay [1] (setting [5]), -13.8%.

Regarding `CN1CCC(OC(=O)C(Oc2ccc(Cl)cc2)Oc2ccc(Cl)cc2)CC1`, the activity, negative = cell killing in assay [1] (setting [2]) was -23.9%; in assay [1] (setting [3]), -4.4%; in assay [1] (setting [4]), -21%; in assay [1] (setting [5]) it was -21%. Besides, the Potency entry with astro was “inactive”.

On to `Nc1nc2c(c(=O)[nH]1)N(C=O)C(CNc1ccc(C(=O)N[C@@H](CCC(=O)O)C(=O)O)cc1)CN2` (stereo partly drawn), for which the activity, negative = cell killing in assay [1] (setting [6]) was -2.81%; in assay [1] (setting [7]), -5.52%; in assay [1] (setting [8]), -5.96%; in assay [1] (setting [9]) it was -10.3%. Besides, in the assay on astro, the Potency entry is “inactive”.

As for `CCCCC[C@H](O)/C=C/[C@H]1[C@H](O)CC(=O)[C@@H]1CCCCCCC(=O)O`, the activity, negative = cell killing in assay [1] (setting [6]) was 1.46%; in assay [1] (setting [7]), -10.6%; in assay [1] (setting [8]), -20.2%. Moreover, in assay [1] (tumour line A), the Potency is 11.2 µM (active).

On to `O=C(O)c1ccc(NC2OC[C@@H](O)[C@H](O)[C@H]2O)cc1` (stereo partly drawn), for which the activity, negative = cell killing was -2.93% in assay [1] (setting [2]), 0.684% in assay [1] (setting [3]), -26.5% in assay [1] (setting [4]) and -13.1% in assay [1] (setting [5]).

Take `C[C@@H](O)[C@H]1C(=O)N2C(C(=O)[O-])=C(SC3Cn4cnc[n+]4C3)[C@H](C)[C@H]12` (stereo partly drawn): the values for the activity, negative = cell killing in assay [1] (setting [2]), in assay [1] (setting [3]) and in assay [1] (setting [5]) were -14.6%, -27.3% and -6.91%, respectively.
